Measurements from PubChem BioAssay (NCATS).
Results filed as inconclusive are left out. A call without a number means that no potency is given here. Active and inactive are the calls of the source. Unless noted, the call rests on the fitted dose curve; in most records, active means well fitted curve in the direction sought with a large enough effect; inconclusive means small, poorly fitted or top-dose-only effect, or another doubt; inactive means no such curve, though single readings can be large; an effect the other way counts as inactive or inconclusive.

Each compound was assayed against Peptidyl-prolyl cis-trans isomerase NIMA-interacting 1 (Homo sapiens) (UniProt Q13526) (assay: qHTS Validation Assay to Find Inhibitors of Pin1 (AID 504536; active means well fitted inhibition curve with a large enough effect in the polarisation, with a control signal flat, not every such curve was filed as active; the % refers to the polarisation; further: potency means the concentration at half of the fitted maximal effect)). Details: Pin1 fluorescence polarization peptide binding assay; series mostly up to 57.5 µM.
Peptidyl-prolyl cis-trans isomerase NIMA-interacting 1 (Homo sapiens), sequence (Q13526 whole entry, looked up): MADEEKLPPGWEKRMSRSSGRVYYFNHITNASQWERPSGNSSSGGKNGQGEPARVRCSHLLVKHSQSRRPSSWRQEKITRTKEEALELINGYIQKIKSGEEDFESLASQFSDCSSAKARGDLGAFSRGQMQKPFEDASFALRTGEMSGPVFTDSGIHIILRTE
Summary of the method: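 Fluorescence polarization competition: compounds (titration) displace HiFluor-488-labeled Pin1-1b peptide from Pin1 (0.3 uM final) in pH 7.5 HEPES buffer with DTT, 10 min at room temperature; %Activity normalized to no-enzyme wells, curves fitted.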
In the case of `CCCn1c(=O)c2[nH]c(-c3ccc(S(=O)(=O)O)cc3)nc2n(CCC)c1=O`, the Potency is reported as “inactive”. `C#CC(N)CCC(=O)O` (stereo not drawn) was tested, and the Potency was “inactive”. With `COc1ccccc1N1CCN(CCCCNC(=O)c2ccc3ccccc3c2)CC1` the Potency was “inactive”. In the case of `CCSC(=N)N`, the Potency is reported as “inactive”. With `O=C(O)[C@H]1NCCC[C@H]1C(=O)O` the Potency was “inactive”. With `CC(C)NC[C@H](O)COc1ccc(CC(N)=O)cc1` the Potency was “inactive”. With `CCC(=O)N1CCN(C(=O)c2ccccc2)CC1` the Potency was “inactive”. With `NC(=O)CNCCC(c1ccccc1)c1ccccc1` the Potency was “inactive”. With `Nc1ncnc2c1ncn2C1CCCO1` (stereo not drawn) the Potency was “inactive”. `N=C(N)c1ccccc1` was tested, and the Potency was “inactive”. In the case of `O=C(O)/C=C/c1ccc(O)c(O)c1`, the Potency is reported as “inactive”. For `Cc1nc(N=Nc2ccc(C(=O)O)cc2)c(COP(=O)(O)O)c(C=O)c1O`, the Potency was 26.9 µM (active). In the case of `CC[N+](CC)(CC)CC(=O)Nc1c(C)cccc1C`, the Potency is reported as “inactive”. With `CCN1C(=O)C=CC1=O` the Potency was “inactive”. With `O=C(O)CCC(=O)N1CCCC1C(=O)O` (stereo not drawn) the Potency was “inactive”. For `O=C(O)C1CCNCC1`, the Potency was “inactive”.

The compounds below were run against Phosphoglycerate kinase, glycosomal (Trypanosoma brucei brucei) (UniProt P07378) (assay: qHTS Validation Assay to Find Inhibitors of Phosphoglycerate Kinase (AID 504547)). Details: enzymatic PGK inhibition, coupled luminescence read-out; series mostly up to 57.5 µM.
Phosphoglycerate kinase, glycosomal (Trypanosoma brucei brucei), sequence (P07378 whole entry, looked up): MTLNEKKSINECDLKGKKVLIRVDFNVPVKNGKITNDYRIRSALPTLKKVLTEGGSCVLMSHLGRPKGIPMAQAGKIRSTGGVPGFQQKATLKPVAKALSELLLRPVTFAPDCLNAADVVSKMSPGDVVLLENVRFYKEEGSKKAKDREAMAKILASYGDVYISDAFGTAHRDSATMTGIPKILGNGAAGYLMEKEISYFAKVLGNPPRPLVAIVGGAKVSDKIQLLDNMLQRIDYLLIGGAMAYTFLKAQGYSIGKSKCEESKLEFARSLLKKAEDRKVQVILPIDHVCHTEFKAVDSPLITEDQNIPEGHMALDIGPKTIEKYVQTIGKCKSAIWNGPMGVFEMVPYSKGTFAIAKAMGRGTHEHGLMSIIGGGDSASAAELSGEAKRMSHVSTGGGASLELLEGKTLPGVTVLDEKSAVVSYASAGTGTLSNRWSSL
Summary of the method: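 PGK activity was coupled to GAPDH (100nM final), which generates the unstable substrate 1,3-bisphosphoglycerate in-well. Reactions ran 60 minutes at room temperature in 100mM TEA pH 7.6, 5mM MgCl2, 0.01% Tween-20, then Kinase-Glo Plus luminescence was read.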
In the case of `N[C@@H](CCCC(=O)O)C(=O)O`, the Potency is reported as “inactive”. With `CSC(N)=NCCC[C@H](N)C(=O)O` the Potency was “inactive”. For `NCCCCN=C(N)N`, the Potency was “inactive”. `C#CCn1c(=O)c2c(ncn2C)n(C)c1=O` was tested, and the Potency was “inactive”. In the case of `O=C(O)Cc1c[nH]c2ccc(O)cc12`, the Potency is reported as “inactive”. With `COc1cc(N)c(Cl)cc1C(=O)OCCN1CCCCC1` the Potency was “inactive”. `c1ccc(C2CN3CCSC3=N2)cc1` (stereo not drawn) was tested, and the Potency was “inactive”. For `NCCS(=O)O`, the Potency was “inactive”. With `Oc1ccc(Cn2cc[nH]c2=S)cc1` the Potency was “inactive”. `COc1ccc(-c2ccc(N)[n+](CCCC(=O)O)n2)cc1` was tested, and the Potency was “inactive”. `CC(C)Cn1c(=O)n(C)c(=O)c2[nH]cnc21` was tested, and the Potency was “inactive”. For `Cn1cc(C(F)(F)F)nc1-c1ccc(OCC(O)CNCCOc2ccc(O)c(C(N)=O)c2)cc1` (stereo not drawn), the Potency was “inactive”. For `Cn1c(=O)c2c(nc(/C=C/c3cccc(Cl)c3)n2C)n(C)c1=O`, the Potency was “inactive”. `Cn1cc(C(=O)OCC2CCN(CCNS(C)(=O)=O)CC2)c2ccccc21` was tested, and the Potency was “inactive”. In the case of `NC/C=C\C(=O)O`, the Potency is reported as “inactive”. `Nc1ccc(-c2nc3ccc(-c4nc5ccc(N)cc5[nH]4)cc3[nH]2)cc1` was tested, and the Potency was “inactive”. With `NC(=O)c1cc[n+](CC2=C(C(=O)O)N3C(=O)[C@@H](NC(=O)[C@@H](c4ccccc4)S(=O)(=O)[O-])[C@H]3SC2)cc1` the Potency was “inactive”. `N[C@@H](Cc1c[nH]c2ccccc12)C(=O)O` was tested, and the Potency was “inactive”. For `CN[C@H](CC(=O)O)C(=O)O`, the Potency was “inactive”. `CCCCCCCCCC[Si](C)(C)CCC(=O)NC(Cc1ccc(C)cc1)c1ccccc1` (stereo not drawn) was tested, and the Potency was “inactive”. In the case of `Cc1cccc(C)c1OCC(N)C(C)C` (stereo not drawn), the Potency is reported as “inactive”. With `Cn1ccnc1` the Potency was “inactive”. `CCCn1c(=O)c2[nH]c(-c3ccc(S(=O)(=O)O)cc3)nc2n(CCC)c1=O` was tested, and the Potency was “inactive”. In the case of `C#CC(N)CCC(=O)O` (stereo not drawn), the Potency is reported as “inactive”. `COc1ccccc1N1CCN(CCCCNC(=O)c2ccc3ccccc3c2)CC1` was tested, and the Potency was “inactive”. In the case of `CCSC(=N)N`, the Potency is reported as “inactive”. In the case of `O=C(O)[C@H]1NCCC[C@H]1C(=O)O`, the Potency is reported as “inactive”. With `CC(C)NC[C@H](O)COc1ccc(CC(N)=O)cc1` the Potency was “inactive”. `CCC(=O)N1CCN(C(=O)c2ccccc2)CC1` was tested, and the Potency was “inactive”. For `NC(=O)CNCCC(c1ccccc1)c1ccccc1`, the Potency was “inactive”. `Nc1ncnc2c1ncn2C1CCCO1` (stereo not drawn) was tested, and the Potency was “inactive”. `N=C(N)c1ccccc1` was tested, and the Potency was “inactive”. For `O=C(O)/C=C/c1ccc(O)c(O)c1`, the Potency was “inactive”. `Cc1nc(N=Nc2ccc(C(=O)O)cc2)c(COP(=O)(O)O)c(C=O)c1O` was tested, and the Potency was “inactive”. With `CC[N+](CC)(CC)CC(=O)Nc1c(C)cccc1C` the Potency was “inactive”. For `CCN1C(=O)C=CC1=O`, the Potency was “inactive”. With `O=C(O)CCC(=O)N1CCCC1C(=O)O` (stereo not drawn) the Potency was “inactive”. For `O=C(O)C1CCNCC1`, the Potency was “inactive”.

The compounds below were run against phosphoglycerate mutase (Leishmania major) (UniProt Q4Q090) (assay: qHTS Validation Assay to Find Inhibitors of Phosphoglycerate Mutase (AID 504548)). Details: biochemical enzyme activity; Potency: inhibition qHTS; series mostly up to 57.5 µM.
phosphoglycerate mutase (Leishmania major), sequence (Q4Q090 1-553): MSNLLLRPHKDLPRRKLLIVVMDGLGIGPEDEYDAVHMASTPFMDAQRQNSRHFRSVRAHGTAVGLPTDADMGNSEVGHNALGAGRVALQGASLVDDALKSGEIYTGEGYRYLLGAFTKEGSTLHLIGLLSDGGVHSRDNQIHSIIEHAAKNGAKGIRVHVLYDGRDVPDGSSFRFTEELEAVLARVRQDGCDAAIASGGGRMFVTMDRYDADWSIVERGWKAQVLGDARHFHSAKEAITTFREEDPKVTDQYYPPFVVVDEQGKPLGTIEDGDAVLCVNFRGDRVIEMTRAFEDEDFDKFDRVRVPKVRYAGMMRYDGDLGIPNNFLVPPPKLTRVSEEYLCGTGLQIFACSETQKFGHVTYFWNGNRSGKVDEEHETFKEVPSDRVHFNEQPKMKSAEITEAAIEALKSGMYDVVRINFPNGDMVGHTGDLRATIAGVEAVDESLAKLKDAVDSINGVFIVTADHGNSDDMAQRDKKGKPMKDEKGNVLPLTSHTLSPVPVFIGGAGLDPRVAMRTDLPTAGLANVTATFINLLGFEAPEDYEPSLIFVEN
Summary of the method: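 Luminescent end-point read-out via Kinase-GloPlus after a 10-minute development. Reaction: 1.25nM Leishmania major PGAM with substrate and compound, 45 minutes at room temperature in TEA buffer (pH 7.6) with MgCl2 and Tween-20.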
In the case of `N[C@@H](CCCC(=O)O)C(=O)O`, the Potency is reported as “inactive”. With `NCCCCN=C(N)N` the Potency was “inactive”. With `C#CCn1c(=O)c2c(ncn2C)n(C)c1=O` the Potency was “inactive”. `O=C(O)Cc1c[nH]c2ccc(O)cc12` was tested, and the Potency was “inactive”. In the case of `c1ccc(C2CN3CCSC3=N2)cc1` (stereo not drawn), the Potency is reported as “inactive”. With `NCCS(=O)O` the Potency was “inactive”. With `Oc1ccc(Cn2cc[nH]c2=S)cc1` the Potency was “inactive”. In the case of `COc1ccc(-c2ccc(N)[n+](CCCC(=O)O)n2)cc1`, the Potency is reported as “inactive”. With `CC(C)Cn1c(=O)n(C)c(=O)c2[nH]cnc21` the Potency was “inactive”. For `Cn1cc(C(F)(F)F)nc1-c1ccc(OCC(O)CNCCOc2ccc(O)c(C(N)=O)c2)cc1` (stereo not drawn), the Potency was “inactive”. `Cn1c(=O)c2c(nc(/C=C/c3cccc(Cl)c3)n2C)n(C)c1=O` was tested, and the Potency was “inactive”. With `Cn1cc(C(=O)OCC2CCN(CCNS(C)(=O)=O)CC2)c2ccccc21` the Potency was “inactive”. `NC/C=C\C(=O)O` was tested, and the Potency was “inactive”. With `N[C@@H](Cc1c[nH]c2ccccc12)C(=O)O` the Potency was “inactive”. With `CN[C@H](CC(=O)O)C(=O)O` the Potency was “inactive”. With `CCCCCCCCCC[Si](C)(C)CCC(=O)NC(Cc1ccc(C)cc1)c1ccccc1` (stereo not drawn) the Potency was “inactive”. In the case of `Cc1cccc(C)c1OCC(N)C(C)C` (stereo not drawn), the Potency is reported as “inactive”. `Cn1ccnc1` was tested, and the Potency was “inactive”. `CCCn1c(=O)c2[nH]c(-c3ccc(S(=O)(=O)O)cc3)nc2n(CCC)c1=O` was tested, and the Potency was “inactive”. `C#CC(N)CCC(=O)O` (stereo not drawn) was tested, and the Potency was “inactive”. For `COc1ccccc1N1CCN(CCCCNC(=O)c2ccc3ccccc3c2)CC1`, the Potency was “inactive”. For `CCSC(=N)N`, the Potency was “inactive”. `O=C(O)[C@H]1NCCC[C@H]1C(=O)O` was tested, and the Potency was “inactive”. For `CC(C)NC[C@H](O)COc1ccc(CC(N)=O)cc1`, the Potency was “inactive”. With `CCC(=O)N1CCN(C(=O)c2ccccc2)CC1` the Potency was “inactive”. `NC(=O)CNCCC(c1ccccc1)c1ccccc1` was tested, and the Potency was “inactive”. `Nc1ncnc2c1ncn2C1CCCO1` (stereo not drawn) was tested, and the Potency was “inactive”. In the case of `N=C(N)c1ccccc1`, the Potency is reported as “inactive”. For `O=C(O)/C=C/c1ccc(O)c(O)c1`, the Potency was “inactive”. `Cc1nc(N=Nc2ccc(C(=O)O)cc2)c(COP(=O)(O)O)c(C=O)c1O` was tested, and the Potency was “inactive”. With `CC[N+](CC)(CC)CC(=O)Nc1c(C)cccc1C` the Potency was “inactive”. In the case of `CCN1C(=O)C=CC1=O`, the Potency is reported as “inactive”. In the case of `O=C(O)CCC(=O)N1CCCC1C(=O)O` (stereo not drawn), the Potency is reported as “inactive”. `O=C(O)C1CCNCC1` was tested, and the Potency was “inactive”.
